V-ATPase pH = regulators of yeast V-ATPase proton transport. S. cerevisiae, pHLuorin cytosolic pH fluorescence. response, % at 10 µM. 0.37% of 350,000 active; in the data active = response mostly above about 7.3%, no sharp cut-off; inactive = mostly below about 5.4%; also: actives read high
tim10-1 inh = growth inhibitors of tim10-1 mutant yeast | S. cerevisiae tim10-1 ts strain growth, BacTiter-Glo, 24 h | inhibition, % at 20 µM | 2.2% of 330,000 active;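 active = inhibition of at least 40%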;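 also: mutant grown at 25 °C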
tim23-1 inh = tim23-1 yeast growth inhibition; S. cerevisiae tim23-1 growth, BacTiter-Glo luminescence, 24 h; inhibition, % at 20 µM; 1.3% of 330,000 active;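 active = growth inhibition of the mutant yeast at or above 50%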;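 also: temperature-sensitive mutant grown at 25 °C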
NALP1 yeast inh = NALP1 inhibition. S. cerevisiae NALP1/ASC/caspase-1 growth, X-gal OD620, 72 h. inhibition, % at 10 µM. 0.61% of 280,000 active; in the data active = inhibition mostly above about 24%, no sharp cut-off; inactive = mostly below about 32%
TIM10 inh = TIM10 yeast growth inhibition. 1.4% of 330,000 active. S. cerevisiae TIM10 strain growth, BacTiter-Glo luminescence, 24 h. inhibition, % at 10 µM;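 active = inhibition of 40% or more at the single tested concentration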;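 also: wild-type TIM10 isogenic control strain grown at permissive 25 °C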
NLRP3 yeast inh = blocks the NALP3 inflammasome reconstituted in yeast. Yeast reconstituted NLRP3/ASC/caspase-1, beta-gal luminescence, 24 h. inhibition, % at 10 µM. 0.39% of 330,000 active. AID 2825;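 active = inhibition of 50% or more; inactive = inhibition below 50%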
tim10-1 conf = confirmation of tim10-1 mutant yeast growth inhibitors; shares compounds with tim10-1 inh; S. cerevisiae tim10-1 ts strain growth, BacTiter-Glo, 24 h; inhibition, % at 20 µM; 56% of 7,400 active; AID 463213;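 active = inhibition of yeast growth at or above a set limit in either of two repeat tests at 20 µM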;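 also: tim10-1 mutant grown at permissive 25 °C to find synthetic lethal compounds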
tim10 confirm = confirmation of TIM10 yeast growth inhibitors. shares compounds with TIM10 inh. S. cerevisiae tim10 strain growth, BacTiter-Glo luminescence, 24 h. inhibition, % at 10 µM. 63% of 4,600 active;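 active = inhibition of yeast growth at or above a set limit in either of two replicates at 10 µM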; also: this counterscreen used the strain with wild-type TIM10
tim23-1 conf = confirmation of tim23-1 mutant yeast growth inhibitors; shares compounds with tim23-1 inh; S. cerevisiae tim23-1 growth, BacTiter-Glo luminescence, 24 h; inhibition, % at 20 µM; 83% of 4,400 active;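 active = inhibition above about 39% in either of two replicate wells at 20 µM, limit read from the data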;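 also: temperature-sensitive tim23-1 mutant grown at 25 °C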
Numbers stand for hits; n = inactive; x = not tested or not shown. This is a sample that favours compounds with a hit; in the whole collection about 4.2% have one here.

SMILES	V-ATPase pH	tim10-1 inh	tim23-1 inh	NALP1 yeast inh	TIM10 inh	NLRP3 yeast inh	tim10-1 conf	tim23-1 conf	others
COc1ccc(-c2nnc(SCC(=O)Oc3ccc(C)cc3)o2)cc1	n	90.7	53.3	n	88.8	n	83.7	58.2	tim10 confirm=91.2
CCOc1ccc(N2CC(C(=O)OCC(=O)c3ccc(OC)cc3)CC2=O)cc1 (centres undefined)	n	n	n	n	n	n	x	x
O=C1CC(c2ccccc2)CC(O)=C1C=Nc1cccc(Cl)c1 (centres undefined)	n	89.2	84.8	n	89.9	n	78.9	85.1	tim10 confirm=93.8
CCNc1sc(C(=O)c2cccs2)c(N)c1-c1nc2ccccc2s1	n	53	72	n	45	n	n	n	tim10 confirm=36
CCOc1ccc(N=c2scc(-c3ccccc3)n2CCO)cc1	n	n	n	n	n	n	x	x
Cc1ccc2cc(CCNS(=O)(=O)c3ccc(F)cc3)c(=O)[nH]c2c1C	n	n	n	n	n	n	x	x
Cc1ncc([N+](=O)[O-])n1S(=O)(=O)c1cc(Cl)ccc1Cl	n	n	n	n	n	n	x	x
O=C(NCc1nnnn1-c1ccc(F)c(F)c1)C(=O)c1c[nH]c2ccccc12	n	n	n	x	n	n	x	x
CCOC(=O)N/N=C/c1c(C)nn(-c2cccc(C(F)(F)F)c2)c1Cl	n	47	58	n	n	n	36	60
CC1(C)Cc2ccccc2C(c2cc3ccccc3oc2=O)=N1	n	n	n	n	n	n	x	x
Cc1cc(=O)[nH]c(SCC(=O)C23CC4CC(CC(C4)C2)C3)c1C#N	n	66	74	n	73	n	60	49	tim10 confirm=59
COc1ccc(CCNC(=S)NC(=O)c2ccccc2)cc1OC	n	48	56	n	53	n	39	44	tim10 confirm=31
Cc1cccc(-c2cc3nc4c(c(NCc5ccco5)n3n2)CCCC4)c1	n	53	54	n	n	n	34	56
Cc1ccc(NC(=O)CN2CCN(C(=O)c3ccco3)CC2)cc1S(=O)(=O)N(C)C	n	x	x	x	x	x	x	x
O=C(CN(Cc1ccc(Br)cc1)S(=O)(=O)c1ccccc1)NCc1cccnc1	n	n	n	n	n	n	x	x
Cc1ccc(S(=O)(=O)Nc2cc(Cl)c(O)c3ncccc23)cc1	n	62	73	n	45	n	n	82	tim10 confirm=49
Cc1ccccc1C(=O)Oc1ccc2ccc(O)cc2c1	n	48.9	51.1	n	n	n	45.8	49.0
Cc1oc(-c2nc3ccccc3n2C)cc1C(=O)c1ccccc1	n	47.8	55.8	n	53.2	n	32.7	72.7	tim10 confirm=n
CC(C)Cc1cc(CN2CCC(CO)(Cc3ccccc3)CC2)[nH]n1	n	n	n	n	n	n	x	x
O=C(NCC(=O)N(c1ccccc1)C(C(=O)NC1CCCCC1)c1ccncc1)c1ccco1 (centres undefined)	n	n	n	n	n	n	x	x
Cc1ccccc1-n1ncc2c([N+](=O)[O-])cc([N+](=O)[O-])cc21	n	48	77	n	68	n	35	n	tim10 confirm=75
O=[N+]([O-])c1ccc(-c2cnc(SCc3ccccc3Cl)[nH]2)cc1	n	n	n	n	n	n	x	x
Cc1nc(N2CCN(Cc3ccc(Cl)cc3)CC2)c2oc3ccccc3c2n1	n	53.0	53.6	n	42.0	n	36.4	43.4	tim10 confirm=49.0
COc1ccc(OC)c(-c2csc(NC(=O)Cc3ccccc3OC)n2)c1	n	n	n	n	n	n	x	x
CC(C)c1ccc(NC(=O)c2cc(Br)ccc2Br)cc1	n	n	n	n	n	n	x	x
SMILES	V-ATPase pH	tim10-1 inh	tim23-1 inh	NALP1 yeast inh	TIM10 inh	NLRP3 yeast inh	tim10-1 conf	tim23-1 conf	others
C=C(C(=O)Oc1c(C(C)(C)C)cccc1C(C)(C)C)c1ccccc1	n	n	n	x	n	n	x	x
Oc1ccc2ccccc2c1CNc1ccc(Br)cn1	n	46	61	n	n	n	63	68
O=C(NC(=S)Nc1ccc(S(=O)(=O)N2CCCCC2)cc1)c1cccs1	n	n	n	n	n	n	x	x
Cc1ccc(C)c(NC(=S)NNc2ccc(F)cc2F)c1	n	47	58	n	n	n	42	57
CC12CCC(=O)N1C(C(=O)NCCN1C(=O)S/C(=C\c3ccc(F)cc3)C1=O)CS2 (centres undefined)	n	n	n	x	n	n	x	x
CCCCOc1ccc(OCCSc2nc3ccccc3n2CC(=O)O)cc1	n	n	n	n	n	n	x	x
O/N=C/c1cc(Br)ccc1OCc1ccc(F)cc1	n	41	59	x	n	n	34	31
O=C(COC(=O)Cc1c(Cl)cccc1Cl)Nc1ccc(OC(F)(F)F)cc1	n	n	n	n	n	n	x	x
O=C(COC(=O)c1cc(Cl)nc(Cl)c1)NCc1ccc2c(c1)OCO2	n	n	n	x	n	n	x	x
